This note sets out measurements from ChEMBL document CHEMBL1157539, “Thousands of chemical starting points for antimalarial lead identification” (Nature, 2010).

Over roughly 13,000 compounds, “IFI” has its median near 4; the highest 2% begin near 17. The sample holds the highest values, similar compounds and a random draw of the others, so the mix is not that of the screen.

The nature of this test: GSK_TCMDC: Inhibition Frequency Index (IFI). The number of non-kinase HTS assays where a compound showed > 50 % inhibition, expressed as a percentage of the number of such assays in which the compound was tested. The class given is functional.
The compound `Cc1ccc(CNC(=O)[C@H](Cc2ccccc2)Nc2cc(C)nc(NCc3ccccc3C)n2)cc1` displayed an IFI of 4.88%.

`Cc1ccc(CNC(=O)[C@H](Cc2ccccc2)Nc2cc(C)nc(NCC3CCCCC3)n2)cc1` yielded an IFI of 24.3%.

`FC(F)(F)COc1ccc2ccccc2c1CCNCCCCNCCc1c(OCC(F)(F)F)ccc2ccccc12` showed an IFI of 23.4%.

`Cc1cc(N[C@@H](Cc2ccccc2)C(=O)NCc2cccc(F)c2)nc(Nc2ccccc2)n1` displayed an IFI of 4.76%.

With `COc1ccccc1CCCN1C(=O)C(c2ccccc2)(c2ccccc2)N=C1N`, the IFI worked out at 22.3%.

On to `NS(=O)(=O)c1ccc(Nc2nccc(-c3c(-c4cccc(NC(=O)c5c(F)cccc5F)c4)nn4ccccc34)n2)cc1`, for which the IFI is 7.96%.

`CC(C)CCN1CCC(Oc2ccc(NC(=O)c3cccs3)cc2Cl)CC1` gave an IFI of 8.06%.

Turning to `Cc1ccc(CN2CCCN(Cc3cccc(NC(=O)c4cc5ccccc5s4)c3)CC2)cc1`, the IFI came to 10.2%.

As for `Cc1cccc2nc(-c3ccc(-c4ccc(CNCc5ccccc5)cc4)s3)[nH]c12`, the IFI came out at 9.62%.

Compound `FC(F)(F)COc1ccc(CCNCCCCNCCc2ccc(OCC(F)(F)F)c3ccccc23)c2ccccc12` had an IFI of 20.3%.

Compound `Cc1cc(N)c2cc(NC(=O)c3cc4ccccc4s3)ccc2n1` yielded an IFI of 6.12%.

With `O=c1c(Br)ccccc1Br`, the IFI amounted to 11.6%.

Turning to `CCCN(Cc1ccc(C)cc1)Cc1cc(=O)c2cc(Cl)ccc2[nH]1`, the IFI was determined as 9.09%.

`CCc1ccc(CN2CCC(CNC(=O)c3cc(-c4cccc(C(F)(F)F)c4)cs3)C2)cc1` (stereo not drawn): the IFI stood at 14%.

`N=C(N)NN=Cc1ccccc1OCc1ccccc1Cl`: the IFI came to 6.72%.

In the case of `Cc1ccc(CNC(=O)[C@H](CCCN)Nc2cc(C)nc(NCC3CCCCC3)n2)cc1`, the IFI was 4.88%.

The compound `COc1cc(NC(=O)Nc2ccc(Br)cc2C(=O)Nc2ccc(Br)cc2)cc(OC)c1OC` returned an IFI of 1.55%.

Turning to `COc1ccc(CON2C(=N)N=C(N)NC2(C)C)cc1OC`, the IFI is 1.47%.

Take `CSc1ccc2ccccc2c1CCNCCCCNCCc1c(SC)ccc2ccccc12`: the IFI stood at 17%.

Compound `Cc1cc(N[C@@H](Cc2ccccc2)C(=O)NCc2cccc(F)c2)nc(NCCc2ccccc2)n1` came in with an IFI of 9.3%.

Compound `N=C1C=C(N)C(=O)c2ccccc21` yielded an IFI of 20.8%.

Compound `O=S(=O)(NCCN1CCCC1)c1ccc(-c2cccc(CNCCc3cccs3)c2)cc1` came in with an IFI of 9.52%.

In turn, `CO/C(=C\C=C\c1cc2cc(Cl)c(Cl)cc2[nH]1)C(=O)NCCCN1CCN(c2cccc(Cl)c2)CC1` had an IFI of 8.27%.

`Cc1noc(C)c1-c1cccc(CNCc2ccc(-c3ccc(-c4nc5cc(F)ccc5[nH]4)cc3)cc2)c1` gave an IFI of 8.91%.

`FC(F)(F)c1ccccc1OCc1cc(-c2ccncc2)c(COc2ccccc2C(F)(F)F)cc1C1=CCNCC1` yielded an IFI of 10.6%.

Take `Cc1cccc2nc(-c3cccc(-c4cccc(CNCc5ccc(S(C)(=O)=O)cc5)c4)c3)[nH]c12`: the IFI is 8.65%.

Take `Cc1ccccc1CCNC(=O)c1cnc(N2CCN(c3ccncc3)CC2)c(Cl)c1`: the IFI came out at 20.8%.

Compound `Cc1cc(N[C@@H](Cc2ccccc2)C(=O)NCCOc2ccccc2)nc(NCCOc2ccccc2)n1` displayed an IFI of 24.4%.

`O=C(Nc1ccc(C(F)(F)F)cc1)N[C@H]1CCN(CCCCCNC(=O)C2CC2c2ccc(Cl)c(Cl)c2)C1` (stereo partly drawn) displayed an IFI of 16.8%.

On to `Fc1ccc2[nH]c(-c3ccc(-c4cccc(CN5CCN(c6ccncc6)CC5)c4)cc3)nc2c1`, for which the IFI was determined as 18.1%.

`CC(C)Cc1cn(-c2nc(C(=N)N)cs2)c2cc(Cl)ccc12` registered an IFI of 23.9%.

For `O=C(Nc1ccc(-c2cccc(-c3nc4cc(C(F)(F)F)ccc4[nH]3)c2)cc1)Nc1ccc(F)c(F)c1F`, the IFI came to 5.83%.

`Cc1nc(C)c(-c2ccc(Oc3ccc(Cl)cc3Cl)cc2)c(O)c1Br` yielded an IFI of 1.52%.

As for `Cc1cc(N[C@@H](Cc2ccccc2)C(=O)NCCOc2ccccc2)nc(NCCc2ccccc2)n1`, the IFI came out at 16.3%.

In turn, `Cc1cc(N[C@@H](Cc2ccccc2)C(=O)NCc2cccc(F)c2)nc(NCCCOC(C)C)n1` returned an IFI of 18.2%.

For the compound `CC(C)Cn1cc(C2CCN(CCN3CCC(CNC(=O)c4ccc(-c5ccc(C(F)(F)F)cc5)cc4)CC3)CC2)c2ccccc21`, the IFI is 9.17%.

Regarding `O=C(Nc1ccc(Br)cc1)c1cc(Br)ccc1NS(=O)(=O)c1ccc(C(F)(F)F)cc1`, the IFI turned out to be 25%.

In turn, `O=C(Nc1ccc(C(F)(F)F)cc1)c1cc(Br)cnc1NCCCn1ccnc1` gave an IFI of 1.67%.

For `Cc1cc(N[C@@H](Cc2ccccc2)C(=O)NCCCOC(C)C)nc(NCCc2ccc(F)cc2)n1`, the IFI stood at 2.44%.

On to `O=C(Nc1cccc(Cl)c1)c1cnc(N2CCN(c3ccncc3)CC2)c(Cl)c1`, for which the IFI turned out to be 16.7%.

Regarding `Cc1nc(C)c(-c2ccc(S(=O)(=O)c3ccc(Cl)cc3)cc2)c(O)c1Cl`, the IFI came to 0.78%.

With `CCN(CC)CCN(Cc1ccc(-c2ccc(C(F)(F)F)cc2)cc1)C(=O)Cn1c(CCc2cccc(F)c2F)cc(=O)cc1-c1ccccc1`, the IFI was determined as 11.3%.

The compound `COc1ccc(CCCCN2C(=O)C(c3ccccc3)(c3ccccc3)N=C2N)cc1` had an IFI of 7.69%.

Turning to `N#Cc1ccc(CNCCCCCCNCc2ccc(C#N)c3ccccc23)c2ccccc12`, the IFI was 7.04%.

For `O=C(Nc1ccc(Br)cc1)c1cc(Br)ccc1NS(=O)(=O)c1cc(C(F)(F)F)cc(C(F)(F)F)c1`, the IFI was 19.9%.

Take `Oc1c(CN2CCCC(C(F)(F)F)C2)cc(Cl)c2ccccc12` (stereo not drawn): the IFI is 6.38%.

Compound `CCCCC(CC)CN1C(=O)C(c2ccccc2)(c2ccccc2)N=C1N` (stereo not drawn) gave an IFI of 16.3%.

Consider `c1cc(CN2CCC(CCN3CCCCC3)CC2)cc(-c2cccc(-c3nc4ccccc4[nH]3)c2)c1`, for which the IFI worked out at 5.56%.

As to `Oc1c(C(Nc2ccccn2)c2ccco2)cc(Cl)c2cccnc12` (stereo not drawn), the IFI stood at 22.6%.

Regarding `O=C(Nc1ccc(C(F)(F)F)cc1)c1ccc(S(=O)(=O)NC2CCN(CC3CCCCC3)CC2)cc1`, the IFI came to 2.41%.

As for `Cc1cc(N[C@@H](Cc2ccccc2)C(=O)NCc2cccc(F)c2)nc(NCCOc2ccccc2)n1`, the IFI is 6.98%.

The compound `Cc1cccc(CNc2nc(C)cc(N[C@@H](Cc3ccccc3)C(=O)NCc3cccc(F)c3)n2)c1` displayed an IFI of 19.1%.

`N#Cc1cccc(NC(=O)Nc2ccc(-c3cccc(-c4nc5cc(F)ccc5[nH]4)c3)cc2)c1` returned an IFI of 4.04%.

Consider `O=[N+]([O-])c1ccc(CNCCCCCCNCc2ccc([N+](=O)[O-])c3ccccc23)c2ccccc12`, for which the IFI is 10.3%.

In turn, `O=C(NCCc1cccc(Cl)c1Cl)c1ccc(N2CCN(c3ccncc3)CC2)nc1` yielded an IFI of 10.4%.

The compound `O=C(Cc1ccccc1)NC(c1ccco1)c1cc(Cl)c2cccnc2c1O` (stereo not drawn) came in with an IFI of 8%.

As to `CCCNCc1ccc(-c2ccc(CN(CCOC)C(=O)c3cnc(C)cn3)cc2)nc1`, the IFI amounted to 0%.

Consider `Cc1cc(N[C@@H](CC(C)C)C(=O)NCCc2ccccc2)nc(NCC2CCCCC2)n1`, for which the IFI came out at 16.3%.

For `CCCOc1ccc(CCNCCCCNCCc2ccc(OCCC)c3ccccc23)c2ccccc12`, the IFI stood at 12.5%.

In turn, `CCN(CC)CCNC(=O)/C(=C/C=C/c1cc2cc(Cl)c(Cl)cc2[nH]1)OC` gave an IFI of 7.63%.

On to `CC(C)[C@H](NC(=O)c1c(F)cccc1F)C(=O)Nc1ccc(Cc2nc3ccccc3s2)cc1`, for which the IFI came out at 1.96%.

Compound `COc1cccc(-c2ccc(NC(=O)C3CCCN(Cc4cccc(OC)c4O)C3)cc2)c1` (stereo not drawn) showed an IFI of 4.35%.

In turn, `Cc1cc(Cl)c(Cl)cc1NC(=O)Nc1cccc(C(F)(F)F)c1` came in with an IFI of 6.52%.

`Cc1cccc(NC(=O)Nc2cccc(-c3ccc(-c4nc5cc(C(F)(F)F)ccc5[nH]4)cc3)c2)c1` registered an IFI of 6.45%.

For `CCCCSc1ccc(CNCCCCCCNCc2ccc(SCCCC)c3ccccc23)c2ccccc12`, the IFI was determined as 14.8%.

In the case of `CC(C)Cc1cn(-c2nc(-c3nc4ccccc4[nH]3)cs2)c2ccncc12`, the IFI stood at 4.94%.

In turn, `COc1ccc2c(NN=Cc3ccccc3F)ccnc2c1` displayed an IFI of 3.52%.

Regarding `Nc1nc(N)c2cc(NC(=O)c3ccc(Cl)c(Cl)c3)ccc2n1`, the IFI worked out at 15.9%.

`CC1(C)NC(=N)NC(=N)N1OCC=Cc1ccccc1` returned an IFI of 3.57%.

In turn, `CCN(CC)CCN(Cc1ccc(-c2ccc(C(F)(F)F)cc2)cc1)C(=O)Cn1c(/C=C/c2ccco2)nc(=O)c2ccccc21` gave an IFI of 5.52%.

In turn, `CC1(C)CCC(C)(C)c2c1ccc(C1CCN(CCCCNC(=O)c3ccc(-c4ccc(Cl)cc4)cc3)CC1)c2O` returned an IFI of 13.7%.

The compound `COc1ccc2c(N/N=C/c3ccccc3[N+](=O)[O-])ccnc2c1` yielded an IFI of 3.62%.

In the case of `CCN(CC)/C(=N/C(=N)NCc1ccc(Cl)cc1)NCCCCCCN/C(=N\C(=N)NCc1ccc(Cl)cc1)N(CC)CC`, the IFI was 15.1%.

Regarding `CN(C)c1c(CNCCCCCCNCc2ccc3ccccc3c2N(C)C)ccc2ccccc12`, the IFI was 15.7%.

Regarding `Cc1cc(N[C@@H](Cc2ccccc2)C(=O)NCc2cccc(F)c2)nc(NCCc2ccc(F)cc2)n1`, the IFI worked out at 9.09%.

Compound `CON=Cc1sc(CNCCCN=c2cc(O)c3ccccc3[nH]2)c(C)c1Br` showed an IFI of 6.52%.

With `CN1CCC(C(=O)Nc2cccc(-c3cccc(-c4nc5cc(F)ccc5[nH]4)c3)c2)CC1`, the IFI came out at 4.24%.

In turn, `CCOC(=O)c1ccc(NC(=O)Nc2ccc(-c3cccc(-c4nc5cccc(C)c5[nH]4)c3)cc2)cc1` showed an IFI of 7%.

The compound `CCC(CC)CN1C(=O)C(c2ccccc2)(c2ccccc2)N=C1N` gave an IFI of 3.7%.

`CC(Sc1nnc(-c2cccs2)[nH]1)C(=O)c1c[nH]c2ccccc12` (stereo not drawn): the IFI was found to be 1.92%.

On to `O=C(Nc1cc(C(F)(F)F)cc(C(F)(F)F)c1)c1cc(C(F)(F)F)cc(C(F)(F)F)c1`, for which the IFI was found to be 3.65%.

`COc1ccc(CCNCCCCNCCc2ccc(OC)c3ccccc23)c2ccccc12` displayed an IFI of 13.9%.

`CCOc1ccccc1N1CCN(CCCNC(=O)/C(=C/C=C/c2cc3cc(Cl)c(Cl)cc3[nH]2)OC)CC1`: the IFI was 10.8%.

As to `CCc1cc(COc2ccc(CNCCC(C)C)cc2I)c(OCc2ccccc2)c(COc2ccc(CNCCC(C)C)cc2I)c1`, the IFI came out at 14.3%.

As to `CO/C(=C\C=C\c1cc2cc(Cl)c(Cl)cc2[nH]1)C(=O)NCCCNC12CC3CC(CC(C3)C1)C2`, the IFI was determined as 21.1%.

The compound `CCCCOc1ccc(CNCCCCCCNCc2ccc(OCCCC)c3ccccc23)c2ccccc12` showed an IFI of 17.8%.

`CC1(C)N=C(N)N=C(Nc2ccc(Cl)cc2)N1`: the IFI came to 0.76%.

`FC(F)(F)c1ccc2[nH]c(-c3cccc(-c4cccc(CN5CCN(c6ccncc6)CC5)c4)c3)nc2c1`: the IFI is 11.5%.
